Measurements taken from PubChem BioAssay (EPA / NIEHS).
Results filed as inconclusive are left out. The source made the active and inactive calls. Rule for the calls, unless noted: active = hit-call score of the fitted dose curve at least 0.9, where 1 is the maximum; inactive = score below 0.9.

Key:
[1] = ACEA_ER_80hr: ACEA Biosciences xCELLigence Real-Time Cell Analysis on Estrogen Receptor Agonism for Proliferation (AID 2282667; active = hit-call score of the fitted dose curve at least 0.9, where 1 is the maximum); conditions: T47D proliferation, impedance (xCELLigence), 80 h
Procedure, shortened: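 T-47D cells monitored by electrical impedance (xCELLigence) with compound present throughout; 80 h timepoint, positive-direction fitting versus DMSO. Eight-point 1:4 dilutions from 100 uM final, duplicate plates.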

[2] = ATG_CRE_CIS: Attagene CIS-FACTORIAL HepG2 Assay for human cAMP Responsive Element (CRE) binding protein 3 (AID 2282926); conditions: HepG2 CRE cis-reporter, Attagene multiplexed mRNA; actives raise or lower the signal
Procedure, shortened: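 HepG2 cells transiently transfected with cis-element-driven multiple reporter transcription units; CRE reporter mRNA measured 24 h after dosing by RT-PCR, 6-FAM labelling, HpaI digestion and capillary electrophoresis. Bidirectional fit versus DMSO baseline.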

[3] = target: CCAAT/enhancer-binding protein beta (Homo sapiens) (UniProt P17676); assay: ATG_C_EBP_CIS: Attagene CIS-FACTORIAL HepG2 Assay for human CCAAT/Enhancer Binding Protein (C/EBP) beta (AID 2282927); conditions: HepG2 Attagene cis-factorial transcription factor reporter; actives raise or lower the signal
Procedure, shortened: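 RT-PCR/capillary electrophoresis fluorescence of reporter mRNA, 24 h post-dose, in HepG2 cells carrying transfected cis-promoter reporter units. Bidirectional curve fitting against DMSO baseline captures gain or loss of signal.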

[4] = ATG_CMV_CIS: Attagene CIS-FACTORIAL HepG2 Assay for human CMV (Internal Marker) (AID 2282928); conditions: HepG2 CMV promoter reporter, transcription factor profiling; actives raise or lower the signal;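 note: endpoint acts as a background internal control marker rather than a target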
Procedure, shortened: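 After transient transfection of HepG2 with reporter transcription units driven by cis-regulatory promoters, cells receive test chemical for 24 h. Labeled reporter amplicons, digested with HpaI, are sized and quantified by capillary electrophoresis against DMSO.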

[5] = target: Aryl hydrocarbon receptor (Homo sapiens) (UniProt P35869); assay: ATG_Ahr_CIS: Attagene CIS-FACTORIAL HepG2 Assay for human Aryl Hydrocarbon Receptor (Ahr) (AID 2282930); conditions: HepG2 AhR cis-factorial reporter transcription; actives raise or lower the signal
Procedure, shortened: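 HepG2 cells transiently transfected with cis-element-driven multiplexed reporter transcription units; endogenous transcription factor activity measured as reporter mRNA 24 h after dosing. RT-PCR, 6-FAM labelling, HpaI digestion, capillary electrophoresis; bidirectional fitting versus DMSO baseline.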

[6] = ATG_AP_1_CIS: Attagene CIS-FACTORIAL HepG2 Assay for human Activator Protein 1 (AP-1) (AID 2282931); conditions: HepG2 Attagene cis-factorial AP-1 reporter mRNA; actives raise or lower the signal
Procedure, shortened: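 Reporter transcripts were measured 24 h after dosing by RT-PCR and capillary electrophoresis of fluorescent fragments. Cells: HepG2 carrying transfected cis-regulated reporter constructs reading endogenous factor activity. Gain or loss fitted against DMSO.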

[7] = ATG_AP_2_CIS: Attagene CIS-FACTORIAL HepG2 Assay for human Activator Protein 2 (AP-2) (AID 2282932); conditions: HepG2 AP-2 cis-reporter, Attagene transcription factor profiling; actives raise or lower the signal
Procedure, shortened: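 HepG2 cells were transiently transfected with multiple cis-promoter reporter transcription units and dosed for 24 h. Reporter mRNA was measured by RT-PCR with capillary electrophoresis fluorescence; bidirectional fits relative to DMSO baseline.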

[8] = ATG_BRE_CIS: Attagene CIS-FACTORIAL HepG2 Assay for human Bone Morphogenetic Protein (BMP) Response Element (BRE) (AID 2282933); conditions: HepG2 BMP response element reporter, Attagene transcription factor profiling; actives raise or lower the signal
Procedure, shortened: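 Transient MRTU transfection of human HepG2 liver cells; 24 h compound treatment; total RNA isolated, reverse-transcribed, PCR-amplified, 6-FAM labelled, HpaI-cut, capillary electrophoresis. DMSO = negative control/baseline, bidirectional fit.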

[9] = target: Retinoic acid receptor alpha (Homo sapiens) (UniProt P10276); assay: ATG_DR5_RAR_CIS: Attagene CIS-FACTORIAL HepG2 Assay for human Retinoic Acid Receptor Alpha (RARE), DR5 submotif (AID 2282934); conditions: HepG2 Attagene cis-factorial RARE DR5 reporter, mRNA; actives raise or lower the signal
Procedure, shortened: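 HepG2 cells transiently transfected with multiplexed reporter units under cis (DR5 RARE) promoters, so endogenous transcription factor activity is measured. After 24 h compound exposure, reporter mRNA is quantified by RT-PCR with fluorescent labelling and capillary electrophoresis; bidirectional fitting versus DMSO.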

[10] = target: Transcription factor E2F1 (Homo sapiens) (UniProt Q01094); assay: ATG_E2F_CIS: Attagene CIS-FACTORIAL HepG2 Assay for human E2F Transcription Factor 1 (AID 2282935); conditions: HepG2 Attagene cis-reporter, E2F reporter RNA transcripts; actives raise or lower the signal
Procedure, shortened: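 HepG2 cells transiently transfected with multiplexed cis-element reporter units, dosed for 24 h. Reporter mRNA measured by RT-PCR, 6-FAM primer-extension labeling, HpaI digestion and capillary electrophoresis; bidirectional fit versus DMSO baseline.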

[11] = ATG_E_Box_CIS: Attagene CIS-FACTORIAL HepG2 Assay for human Enhancer Box (E-box) (AID 2282936); conditions: HepG2 E-box cis-reporter transcription, actives raise or lower the signal
Procedure, shortened: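 HepG2 cells transiently transfected with multiplexed cis-element reporter units sensing endogenous transcription factor activity; 24 h compound exposure. Reporter mRNA measured by RT-PCR, 6-FAM primer extension, HpaI digestion and capillary electrophoresis; bidirectional fit versus DMSO.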

[12] = ATG_M_61_CIS: Attagene CIS-FACTORIAL HepG2 Assay for M61 Transcription Factor (Internal Marker) (AID 2282937); conditions: HepG2 Attagene CIS-FACTORIAL M61 internal marker reporter; actives raise or lower the signal
Procedure, shortened: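 Readout: fluorescent reporter mRNA fragments resolved by capillary electrophoresis after RT-PCR. Transiently transfected human HepG2 cells carried MRTU constructs reporting endogenous TF activity; 24 h chemical exposure; gain or loss of signal fitted relative to DMSO.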

[13] = ATG_EGR_CIS: Attagene CIS-FACTORIAL HepG2 Assay for human Early Growth Response 1 (EGR1) (AID 2282938); conditions: HepG2 Attagene CIS-FACTORIAL EGR reporter mRNA; actives raise or lower the signal
Procedure, shortened: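 Read-out: fluorescent reporter-mRNA fragments resolved by capillary electrophoresis after RT-PCR, 24 h post-dose in transiently transfected HepG2. Endogenous transcription-factor activity reported via cis-element-regulated reporter units; gain or loss fitted relative to DMSO.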

[14] = ATG_M_19_CIS: Attagene CIS-FACTORIAL HepG2 Assay for M19 Transcription Factor (Internal Marker) (AID 2282939); conditions: HepG2 Attagene CIS-FACTORIAL M19 internal marker reporter; actives raise or lower the signal
Procedure, shortened: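 Transfect HepG2 with MRTU reporter library → dose chemical, 24 h → isolate total RNA, reverse-transcribe with oligo(dT) → PCR, 6-FAM label, HpaI cut (2 h, 37 C) → capillary electrophoresis. Bidirectional fit vs DMSO.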

[15] = ATG_ERE_CIS: Attagene CIS-FACTORIAL HepG2 Assay for Estrogen Response Element (ERE) (AID 2282940); conditions: HepG2 ERE cis-reporter, Attagene RNA transcript; actives raise or lower the signal
Procedure, shortened: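 Transient MRTU transfection of human HepG2; cis-element promoters; 24 h dosing; total RNA → RT (oligo dT) → PCR → 6-FAM primer extension → HpaI digest → CE fluorescence. Bidirectional fit, DMSO baseline.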

[16] = ATG_Ets_CIS: Attagene CIS-FACTORIAL HepG2 Assay for human Erythroblast Transformation Specific (ETS) (AID 2282941); conditions: HepG2 ETS cis-reporter transcription, actives raise or lower the signal
Procedure, shortened: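 Human HepG2 hepatoma cells were transiently transfected with promoter-driven reporter constructs and treated for 24 hours. Reporter transcripts were quantified by RT-PCR with fluorescent primer extension; bidirectional curve fitting used DMSO as reference.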

[17] = target: Hepatocyte nuclear factor 3-beta (Homo sapiens) (UniProt Q9Y261); assay: ATG_FoxA2_CIS: Attagene CIS-FACTORIAL HepG2 Assay for human Forkhead box A2 (FOXA2) (AID 2282942); conditions: HepG2 cis-reporter transcription factor activity, 24 h; actives raise or lower the signal
Procedure, shortened: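 Readout: fluorescent reporter transcripts resolved by capillary electrophoresis after RT-PCR. Transiently transfected HepG2, 24 h compound exposure, endogenous TF activity at cis promoter elements. Gain or loss of signal fitted relative to DMSO.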

[18] = ATG_FoxO_CIS: Attagene CIS-FACTORIAL HepG2 Assay for human Forkhead box O (FoxO) (AID 2282943); conditions: HepG2 Attagene cis-reporter, FoxO element, mRNA; actives raise or lower the signal
Procedure, shortened: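 HepG2 cells transiently transfected with cis-promoter-driven multiple reporter transcription units; 24 h after chemical dosing, reporter mRNA quantified by RT-PCR, fluorescent primer extension, HpaI digestion and capillary electrophoresis. Bidirectional fitting versus DMSO baseline.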

[19] = ATG_GATA_CIS: Attagene CIS-FACTORIAL HepG2 Assay for human GATA Binding Protein (AID 2282944); conditions: HepG2 GATA cis-element reporter, Attagene multiplex mRNA; actives raise or lower the signal
Procedure, shortened: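 Transient MRTU transfection, HepG2, 24 h compound exposure. Total RNA → oligo(dT) RT → PCR → 6-FAM primer extension → HpaI cut → CE. Bidirectional fit vs DMSO.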

Measured: AC50

Chain of Retinoic acid receptor alpha (Homo sapiens) (P10276 whole entry, looked up): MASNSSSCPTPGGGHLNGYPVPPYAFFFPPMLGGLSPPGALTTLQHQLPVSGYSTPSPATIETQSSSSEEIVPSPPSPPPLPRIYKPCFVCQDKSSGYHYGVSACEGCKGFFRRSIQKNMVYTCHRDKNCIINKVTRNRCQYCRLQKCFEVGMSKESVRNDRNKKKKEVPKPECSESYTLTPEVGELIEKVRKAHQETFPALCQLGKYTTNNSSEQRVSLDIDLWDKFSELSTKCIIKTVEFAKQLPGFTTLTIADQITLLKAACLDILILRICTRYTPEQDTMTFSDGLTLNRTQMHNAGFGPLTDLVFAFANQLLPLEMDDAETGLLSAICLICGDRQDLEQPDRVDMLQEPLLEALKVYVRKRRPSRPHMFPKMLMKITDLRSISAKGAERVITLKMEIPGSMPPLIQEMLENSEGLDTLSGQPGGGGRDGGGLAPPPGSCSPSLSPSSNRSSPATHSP
Chain of CCAAT/enhancer-binding protein beta (Homo sapiens) (P17676 whole entry, looked up): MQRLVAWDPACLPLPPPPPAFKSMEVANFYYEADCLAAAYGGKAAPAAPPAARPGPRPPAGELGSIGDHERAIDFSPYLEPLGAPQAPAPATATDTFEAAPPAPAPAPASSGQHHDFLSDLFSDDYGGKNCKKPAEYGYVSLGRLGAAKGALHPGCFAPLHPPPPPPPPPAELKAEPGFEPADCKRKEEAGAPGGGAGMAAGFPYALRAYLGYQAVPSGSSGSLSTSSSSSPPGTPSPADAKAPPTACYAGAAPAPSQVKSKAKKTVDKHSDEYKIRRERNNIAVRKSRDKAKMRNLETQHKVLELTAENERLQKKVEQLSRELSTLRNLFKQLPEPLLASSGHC
Chain of Aryl hydrocarbon receptor (Homo sapiens) (P35869 whole entry, looked up): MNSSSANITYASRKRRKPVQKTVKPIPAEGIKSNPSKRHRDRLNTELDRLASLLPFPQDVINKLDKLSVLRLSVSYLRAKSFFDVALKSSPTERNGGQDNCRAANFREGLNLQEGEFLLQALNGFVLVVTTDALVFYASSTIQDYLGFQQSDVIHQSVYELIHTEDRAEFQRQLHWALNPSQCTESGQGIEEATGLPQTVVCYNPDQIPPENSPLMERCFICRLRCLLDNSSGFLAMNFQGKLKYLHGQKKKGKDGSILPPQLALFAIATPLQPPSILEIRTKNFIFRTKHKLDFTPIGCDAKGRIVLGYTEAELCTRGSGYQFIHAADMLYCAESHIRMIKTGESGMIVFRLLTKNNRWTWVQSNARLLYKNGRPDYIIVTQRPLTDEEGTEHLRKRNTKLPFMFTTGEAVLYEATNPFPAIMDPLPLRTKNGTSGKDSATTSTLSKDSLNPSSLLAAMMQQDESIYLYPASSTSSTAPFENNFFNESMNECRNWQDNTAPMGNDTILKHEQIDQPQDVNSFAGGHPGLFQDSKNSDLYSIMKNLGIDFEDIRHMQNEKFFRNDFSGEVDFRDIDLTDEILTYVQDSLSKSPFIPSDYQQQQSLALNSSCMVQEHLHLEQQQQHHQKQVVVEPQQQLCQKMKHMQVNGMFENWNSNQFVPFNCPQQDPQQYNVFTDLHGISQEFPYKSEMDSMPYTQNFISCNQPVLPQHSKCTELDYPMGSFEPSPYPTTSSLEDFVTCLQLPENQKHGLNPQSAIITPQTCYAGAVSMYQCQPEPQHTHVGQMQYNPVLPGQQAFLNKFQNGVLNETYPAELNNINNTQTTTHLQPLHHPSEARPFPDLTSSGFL
Chain of Hepatocyte nuclear factor 3-beta (Homo sapiens) (Q9Y261 whole entry, looked up): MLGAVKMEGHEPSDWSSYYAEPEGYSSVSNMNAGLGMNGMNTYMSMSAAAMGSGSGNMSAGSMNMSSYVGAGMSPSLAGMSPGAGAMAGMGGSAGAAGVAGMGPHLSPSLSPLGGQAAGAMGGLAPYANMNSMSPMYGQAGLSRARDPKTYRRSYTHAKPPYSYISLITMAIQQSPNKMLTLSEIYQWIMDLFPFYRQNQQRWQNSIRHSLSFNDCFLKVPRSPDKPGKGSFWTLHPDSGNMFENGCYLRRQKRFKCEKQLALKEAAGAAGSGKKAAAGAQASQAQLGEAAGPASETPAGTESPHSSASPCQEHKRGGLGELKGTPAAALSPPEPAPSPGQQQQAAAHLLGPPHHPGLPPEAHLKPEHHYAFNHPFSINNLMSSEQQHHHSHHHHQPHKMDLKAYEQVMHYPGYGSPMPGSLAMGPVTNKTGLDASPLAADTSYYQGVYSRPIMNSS
Chain of Transcription factor E2F1 (Homo sapiens) (Q01094 whole entry, looked up): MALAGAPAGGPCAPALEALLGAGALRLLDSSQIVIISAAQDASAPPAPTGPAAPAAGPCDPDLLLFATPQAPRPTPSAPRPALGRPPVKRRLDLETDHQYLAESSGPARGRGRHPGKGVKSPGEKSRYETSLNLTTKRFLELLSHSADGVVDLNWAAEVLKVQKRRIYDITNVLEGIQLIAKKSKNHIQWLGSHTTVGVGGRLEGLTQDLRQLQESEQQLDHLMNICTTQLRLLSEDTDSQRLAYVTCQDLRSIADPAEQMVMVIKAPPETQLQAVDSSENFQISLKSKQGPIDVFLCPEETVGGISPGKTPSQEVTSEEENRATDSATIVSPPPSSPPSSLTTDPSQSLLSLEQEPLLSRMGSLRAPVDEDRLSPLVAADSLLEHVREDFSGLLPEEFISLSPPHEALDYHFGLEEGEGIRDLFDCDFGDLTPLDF

O=C(O[C@@H]1Cc2c(O)cc(O)cc2O[C@@H]1c1cc(O)c(O)c(O)c1)c1cc(O)c(O)c(O)c1
active: [4] 20.8 µM | [6] 72.5 µM | [8] 3.86 µM
inactive: all other assays above

CCC(C)c1ccccc1 (centres undefined)
not listed: [5] | [8] | [19]
inactive: all other assays above

CC(CC=O)CC(C)(C)C (centres undefined)
not listed: [7] | [11]
inactive: all other assays above

CCOC(=O)/C=C\C(=O)OCC
not listed: [6] | [18]
inactive: all other assays above

CCCCCCCC(=O)OCC(COC(=O)CCCCCCC)OC(=O)CCCCCCC
not listed: [7] | [8]
inactive: all other assays above

COC(OC)(C(=O)c1ccccc1)c1ccccc1
active: [13] 35.1 µM | [15] 2.01 µM
not listed: [6] | [7] | [9] | [12]
inactive: all other assays above

Cc1c(Cl)cccc1Cl
not listed: [6] | [9] | [11]
inactive: all other assays above

CC(=O)c1ccc(S(=O)(=O)NC(=O)NC2CCCCC2)cc1
active: [5] 100 µM
inactive: all other assays above

C=CC(C)(CCC=C(C)C)OC(=O)C=Cc1ccccc1 (centres undefined)
active: [4] 84.2 µM | [6] 100 µM | [15] 17.7 µM
not listed: [7]
inactive: all other assays above
